This is part of a sample that, as a whole, favours compounds with a hit. Of some 83,000 tested, about 20% had one in any assay.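 96-well plates, one dose, 48 hours. Percent growth reported; active if below 10.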 Values without a mark were called inactive. Activity calls are given as the source filed them.
Columns and labels:
Assay in all cases: NCI-60 one-dose screen, 48 h (100 = growth as untreated, 0 = no growth, -100 = all killed)
Conditions in all cases: 10 µM unless noted
[1] = test system: RPMI-8226 leukemia
[2] = test system: OVCAR-8 ovarian
[3] = test system: OVCAR-5 ovarian
[4] = test system: OVCAR-4 ovarian
[5] = test system: SK-OV-3 ovarian
[6] = test system: IGROV1 ovarian
[7] = test system: OVCAR-3 ovarian
[8] = test system: HS 578T breast
[9] = test system: NCI/ADR-RES ovarian
[10] = test system: T-47D breast
[11] = test system: BT-549 breast
[12] = test system: MDA-MB-435 melanoma
[13] = test system: SW-620 colon
[14] = test system: MCF7 breast
[15] = test system: HCT-116 colon
[16] = test system: HCC-2998 colon
[17] = test system: KM12 colon
[18] = test system: SR leukemia

Row | SMILES | growth [1] | growth [2] | growth [3] | growth [4] | growth [5] | growth [6] | growth [7] | growth [8] | growth [9] | growth [10] | growth [11] | growth [12] | growth [13] | growth [14] | growth [15] | growth [16] | growth [17] | growth [18]
1 | O=S(=O)(Nc1ccc(OC(F)F)cc1)c1ccc(-c2cnc(C3CC3)o2)cc1 | 52.8% | 78.4% | 97.5% | 52.3% | 83.4% | 64.8% | 71.5% | 75.5% | 41.5% | 48.3% | 63.4% | 8.1% (active) | 35.2% | 39.1% | 65.4% | 80.5% | 74.1% | 
2 | COc1ccc(/C=C(\C#N)C(=O)Nc2cccc(Nc3nc(SC)nc(-c4cccc([N+](=O)[O-])c4)c3C#N)c2)cc1OC | 83.8% | 102% | 96.6% | 91.1% | 99% | 74.7% | 112% | 104% | 104% | 87% | 95.9% | 103% | 102% | 70.8% | 92.6% | 114% | 99.1% | 
3 | COc1ccc(-c2cc(NC(=O)Nc3ccc4ncsc4c3)no2)cc1 | 92.6% | 102% | 98.6% | 96.2% | 118% | 107% | 114% | 93.3% | 106% | 86.6% | 106% | 105% | 105% | 84.6% | 102% | 103% | 100% | 
4 | C(=C\c1nccc2c1[nH]c1ccccc12)/c1ccccc1 |  | 26.1% | 62.9% | 14.9% |  | -15.9% (active) | -13.3% (active) | 29.2% | 15.5% | 29.8% | 10.9% | -38.9% (active) | 14.8% | 8.84% (active) | 21.5% |  | 15.6% | 82.7%
5 | CC1(C)CC[C@]2(C(=O)Nc3ccccn3)CC[C@]3(C)C(=CC[C@@H]4[C@@]5(C)C/C(=C/c6cccnc6)C(=O)C(C)(C)[C@@H]5CC[C@]43C)[C@H]2C1 | 13.3% | 29.3% | 56.4% | 26.7% | 74% | 52.8% | 35.4% | 63.4% | 42.2% | 12.8% | 42.2% | 38.3% | 33.9% | 11.4% | 11.4% | 40.4% | 40.1% | 
6 | CC(=O)OCCC/C(=C/c1cc2ccccc2c2ccccc12)[N+](=O)[O-] |  | -100% (active) | -95.1% (active) | 0.455% (active) | 44.7% |  | -99.1% (active) | -46.2% (active) | -29.4% (active) | -66.7% (active) | -50% (active) | -36.2% (active) | -88.2% (active) | -87.8% (active) | -100% (active) | -99.5% (active) | -99.2% (active) | -45.8% (active)
7 | COc1cc(C=Nc2oc(-c3ccccc3)c(-c3ccccc3)c2C#N)cc(CN2CCCCC2)c1O | 100% | 105% | 97% | 91.6% | 116% | 99.6% | 110% | 95.9% | 95.7% | 86.8% | 111% | 103% | 104% | 94% | 95% | 102% | 100% | 
8 | C=C(C)[C@@H]1CC[C@]2(C(=O)OC)CC[C@]3(C)[C@H](CC[C@@H]4[C@@]5(C)C/C(=C/c6cccc(I)c6)C(=O)C(C)(C)[C@@H]5CC[C@]43C)[C@@H]12 | 95.7% | 101% | 98.7% | 107% | 93.9% | 103% | 119% | 88% | 94.1% | 93.6% | 101% | 96.6% | 101% | 89.2% | 95.4% | 99.7% | 101% | 
9 | CON1C(=O)CC[C@]2(C)[C@H]3CC[C@@H]4C([C@@]5(C)CCC(=O)O5)CC[C@@]4(C)[C@]3(C)CC[C@H]2C1(C)C (stereo partly specified) | 98.6% | 102% | 98.4% | 92.8% | 104% | 111% | 110% | 101% | 97.1% | 90.7% | 103% | 101% | 103% | 94.8% | 91.4% | 108% | 101% | 
10 | CC1=CC(C)(C)Nc2ccc(Cc3ccc4c(c3)C(C)=CC(C)(C)N4)cc21 |  | 96.9% | 89.7% | 72.2% | 105% | 92.7% | 97.4% | 103% | 100% | 76.2% | 80.1% | 120% | 130% | 84.2% | 83.5% |  | 105% | 118%
11 | O=S(=O)(Nc1ccc(Br)c(Cl)c1)c1ccc(-c2cnc(C3CC3)o2)cc1 | 20.5% | 20.4% | 29.4% | 46.3% | 36.3% | 26.8% | -19.6% (active) | 10% (active) | -15.2% (active) | 30.9% | 38.3% | -17.1% (active) | 19.3% | 11.7% | 19.5% | 45.9% | 33.8% | 
12 | Nc1nc2ncc(CCNc3ccc(C(=O)O)cc3)nc2c(=O)[nH]1 | 99.4% | 108% | 103% | 127% | 115% | 113% | 128% | 117% | 115% | 115% | 124% | 112% | 110% | 110% | 104% | 117% | 111% | 
13 | Cc1nc(/N=C(\N)NC(=O)Nc2cccc([N+](=O)[O-])c2)sc1C | 74.3% | 100% | 91.5% | 88.6% | 101% | 76.1% | 95.9% | 74.5% | 46.2% | 80.8% | 65.8% | 8.17% (active) | 40.1% | 31.1% | 71.1% | 84.1% | 72.1% | 
14 | NC(N)=N/N=C(/c1ccccc1)c1ccc(F)cc1 |  | -65.7% (active) | 4.37% (active) | 27.9% | 17.6% |  | -48.8% (active) | -13.4% (active) | -37.3% (active) | 51.2% | 14.7% | -19.2% (active) | 28.8% | 12.3% | 2.71% (active) | -43.7% (active) | -7.82% (active) | -19.4% (active)
15 | COc1ccc(-c2cc(Nc3ccnc(N4CCOCC4)n3)on2)cc1 | 25.2% | 37.2% | 46.6% | 62.1% | 43.2% | 43.1% | -17.6% (active) | 18.7% | 10.8% | 55.1% | 57.1% | -30.2% (active) | 31.1% | 24.4% | 12.7% | 40.4% | 20.3% | 
16 | CC1=CC(=NN=c2cc(C)n([O-])c(C)c2)C=C(C)[N+]1=O | 67.4% | 86.2% | 110% | 78% | 111% | 89.2% | 110% | 98.8% | 111% | 43.9% | 75.1% | 85.9% | 101% | 19.3% | 83.1% | 63.2% | 95.3% | 
17 | c1ccc(-c2c(-c3ccccc3)[n+](Cc3ccc4ccccc4c3)c(-c3ccc(-c4nc5ccccc5s4)cc3)n2Cc2ccc3ccccc3c2)cc1 | -40.5% (active) | -85.4% (active) | -93% (active) | -62.9% (active) | -97.4% (active) | -84.8% (active) | -89.4% (active) | -45.3% (active) | -52.1% (active) | -78.2% (active) | -87.5% (active) | -76.9% (active) | -78.3% (active) | -65.5% (active) | -83.5% (active) | -93.8% (active) | -88.1% (active) | 
18 | COc1cccc(-c2nc3sccn3c2-c2ccnc(NCCCNS(=O)(=O)c3cccc(F)c3)c2)c1 | -19.9% (active) | 14.4% | 59.4% | 20.2% | 54.3% | 27.7% | 39.6% | 57.7% | 4.88% (active) | -8.47% (active) | 6.32% (active) | 12.2% | 50% | 24.8% | 20.8% | 64.7% | 23.2% | 
